GAA850 FXN act = increases GAA850 frataxin promoter reporter activity; AID 540364; activation, % at 6 µM; HEK293 lucGAA850 FXN promoter luciferase reporter, 24 h; percent of 10 µM SAHA response; actives 0.56% (n = 360,000);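 active means activation above the average of all compounds screened plus 3 SD, cutoff fixed separately per campaign, cut at about 7.5% in these data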
HSF1 inh = HSF1 inhibition | NIH3T3-HGL HSE-luciferase, MG132-induced, luminescence 8 h; stronger effect = lower value | activity change, negative = inhibition, % at 7.5 µM (by protocol) | actives 0.77% (n = 300,000) | AID 2098;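 active means more than half of replicate wells show activity change below -50%, luminescence cut by over half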;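 further: luciferase reports HSF-1 transcriptional activity via heat shock element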
PG9 Ab binder = small molecules binding HIV-1 gp120 antibody PG9. actives 0.43% (n = 360,000). AID 624416. TR-FRET gp120-PG9 antibody binding. inhibition, % at 6.7 µM; in the data active means inhibition above about 8.5%
SMARCA2 act = increases SMARCA2 function in MMTV reporter cells | MG213 cells, MMTV-luciferase reporter, dexamethasone, overnight | actives 1% (n = 370,000) | activation, % at 9.1 µM; in the data active means activation above about 7.8%
AI-2 QS modul = modulators of Vibrio harveyi AI-2 quorum sensing system | actives 0.4% (n = 300,000) | AID 2094 | Vibrio harveyi JMH597 AI-2 luminescence/OD600 ratio, 9 h; stronger effect = lower value; strain lacks LuxN and CqsS sensors; 0 = neutral-control median | activity change, % at 7.5 µM; in the data active means activity change below about -75%, passing the limit was not always enough;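 further: luminescence divided by OD600 gain over 9 h not by final OD600 alone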
HSP90 refold inh = inhibitors of HSP90 luciferase refolding in rabbit reticulocyte lysate; inhibition, % at 5.6 µM; AID 1789; actives 0.91% (n = 290,000); luciferase refolding luminescence, 3 h;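 active means inhibition above the screen-wide mean plus 3 SD, computed separately per campaign, cut at about 16% in these data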;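 further: inhibitors lower the luminescence because luciferase stays unfolded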
PG9 bind confirm = confirmation of small molecules binding HIV-1 gp120 antibody PG9 | shares compounds with PG9 Ab binder | TR-FRET PG9 antibody binding, biochemical | inhibition, % at 6.7 µM | actives 90% (n = 1,500) | AID 651571; in the data active means inhibition above about 9%
PGV04 counter = PGV04 control antibody binding, counter-screen; shares compounds with PG9 Ab binder; TR-FRET PGV04 antibody-gp120 binding, biochemical; inhibition, % at 6.7 µM; actives 95% (n = 1,500); in the data active means inhibition above about 9.5%
PG9 binder DR = small molecules binding HIV-1 gp120 antibody PG9; IC50, µM; TR-FRET PG9 antibody-gp120 binding inhibition; 95 tested, under 10 active; AID 651848; shares compounds with PG9 Ab binder; in the data active means IC50 below about 10 µM
PGV04 binding DR = counter-screen for PG9 binders: binding to control antibody PGV04; shares compounds with PG9 Ab binder; TR-FRET binding to control antibody PGV04; IC50, µM; actives 20% (n = 95); AID 651937
PG126 binding DR = counter-screen for PG9 binders: binding to control antibody PG126. shares compounds with PG9 Ab binder. TR-FRET binding to antibody PG126, counterscreen. IC50, µM. actives 20% (n = 95). AID 651939
Large screens that a line does not name were inactive (follow-up assays come after a bar, where shown). A selection: hits, their analogues and other compounds. The true share with any hit is near 3.4%. Unless noted, no stated cut-off is given here; in the data, active means IC50 below about 9 µM; inactive means the rest.

C[C@]12c3[nH]c4ccccc4c3CCN1C(=O)C(CC(=O)NCCCn1ccnc1)C[C@@H]2C(=O)N1CCOCC1 (some centres not stated)	PG9 Ab binder 15 (no result: HSF1 inh, AI-2 QS modul, HSP90 refold inh) | PG9 bind confirm inactive | PGV04 counter 9.3
COc1ccc(C(=O)CSc2nnc(-c3cc(C)on3)o2)cc1	PG9 Ab binder 19 | PG9 bind confirm 23 | PGV04 counter 49
O=C(COC(=O)/C=C/c1cnc2ccccc2n1)NCC(F)(F)F	none
CCn1c(Cc2ccccc2)nnc1SCC(=O)Nc1nc2ccccc2s1	PG9 Ab binder 17 | PG9 bind confirm 29 | PGV04 counter 40
Cc1nonc1NC(=O)CSc1nc2c(C)cccc2cc1C#N	PG9 Ab binder 9.8 | PG9 bind confirm 42 | PGV04 counter 66
O=C(CCCn1c(=S)[nH]c2cc3c(cc2c1=O)OCO3)NCc1ccccc1Cl	PG9 Ab binder 19 | PG9 bind confirm 21 | PGV04 counter 21 | PG9 binder DR inactive | PGV04 binding DR inactive | PG126 binding DR inactive
O=C(N[C@@H](Cc1cccnc1)C(=O)N1CCC[C@H]1C(=O)NCCc1ccccc1Cl)c1cccs1	none (no result: GAA850 FXN act, HSF1 inh, AI-2 QS modul, HSP90 refold inh)
CC1CCN(C(=O)c2ncn3c2c(=O)[nH]c2ccc(Br)cc23)CC1	PG9 Ab binder 9.1 (no result: HSF1 inh, AI-2 QS modul, HSP90 refold inh) | PG9 bind confirm 14 | PGV04 counter 18
CN(C)C=Nc1nc2c(Br)ccc(Br)c2cc1C(=O)NCC(C)(C)C	none (no result: GAA850 FXN act, HSF1 inh, PG9 Ab binder, AI-2 QS modul, HSP90 refold inh)
c1ccc(Sc2ncnc3ccccc23)cc1	none
O=C(NCc1ccccc1)[C@H]1CCCN1C(=O)[C@H]1CCCN1C(=O)c1ccccc1C(F)(F)F	none (no result: GAA850 FXN act, HSF1 inh, AI-2 QS modul, HSP90 refold inh)
Cc1c(C(=O)C(=O)NCCC2=CCCCC2)c2ccccc2n1C	none
O=C(/C=C/c1cccs1)c1ccc(NC(=O)c2ccccc2F)cc1	none
O=C(NCCCCC(NC(=O)c1ccccc1)C(=O)O)OCc1ccccc1 (configuration not stated)	none (no result: GAA850 FXN act, HSF1 inh, AI-2 QS modul, HSP90 refold inh)
COC(=O)C1=C(C)N(Cc2ccc(C(F)(F)F)cc2)C(=NCc2ccccc2)NC1c1cccc(Cl)c1 (configuration not stated)	none (no result: GAA850 FXN act, HSF1 inh, AI-2 QS modul, HSP90 refold inh)
OC(c1ccc(F)cc1)c1nc(-c2cccc(F)c2)cs1 (configuration not stated)	none (no result: HSF1 inh, AI-2 QS modul, HSP90 refold inh)
COc1ccc(-n2c(=S)[nH]c3c(oc4ccccc43)c2=O)cc1	PG9 Ab binder 25.9 | PG9 bind confirm 13.3 | PGV04 counter 11.7 | PG9 binder DR inactive | PGV04 binding DR inactive | PG126 binding DR inactive
CCCCOc1ccc(-c2nc(-c3cccnc3)no2)cc1	none
Cc1ccc(NC(=O)C2CCN(c3ncccn3)CC2)cc1C	none (no result: GAA850 FXN act, HSF1 inh, PG9 Ab binder, AI-2 QS modul, HSP90 refold inh)
COc1ccc(S[C@]2(C(=O)N3CCCC3)CC(=O)N(C(=O)c3ccccc3)[C@@H]2c2ccc(OC)cc2)cc1	none (no result: GAA850 FXN act, HSF1 inh, PG9 Ab binder, AI-2 QS modul, HSP90 refold inh)
COc1ccc(Cl)cc1NC(=O)c1nnn(CC(=O)Nc2ccc3c(c2)OCO3)c1N	PG9 Ab binder 10 | PG9 bind confirm 20 | PGV04 counter 27
CCOC(=O)c1ccc(NC(=O)OC[C@@H]2CSCCS(=O)(=O)N2)cc1	none (no result: GAA850 FXN act, HSF1 inh, AI-2 QS modul, HSP90 refold inh)
O=C(CCSc1nnc2ccc3ccccc3n12)Nc1ccc(F)cc1	PG9 Ab binder 23 | PG9 bind confirm inactive | PGV04 counter 21
CCCCC1=CC2=C(c3ccco3)C(=O)C(C)(OC(=O)c3ccc(OC)cc3)C(=O)C2=CN1C(CO)CO (configuration not stated)	PG9 Ab binder 13 (no result: HSP90 refold inh) | PG9 bind confirm 14 | PGV04 counter 17
CCOC(=O)CNC(=O)C(Cc1ccc2c(c1)OCO2)NC(C)=O (configuration not stated)	none (no result: GAA850 FXN act, HSF1 inh, PG9 Ab binder, AI-2 QS modul, HSP90 refold inh)
CCOC(=O)c1c(C)[nH]c(C(=O)CSc2nccc(C)n2)c1C	PG9 Ab binder 22 | PG9 bind confirm 24 | PGV04 counter 41
Cc1ccc2c(c1)-c1c(cnn1CC(=O)NCCc1ccccc1F)CO2	none (no result: GAA850 FXN act, HSF1 inh, PG9 Ab binder, AI-2 QS modul, HSP90 refold inh)
Cc1nonc1C(=O)N/N=C/c1ccccc1	none
CC(C)C1Cc2ccccc2-c2[nH]c(=S)[nH]c(=O)c21 (configuration not stated)	PG9 Ab binder 30 (no result: HSP90 refold inh) | PG9 bind confirm inactive | PGV04 counter inactive
O=C(Cc1c(F)cccc1Cl)NCCc1c[nH]c2ccccc12	none
O=C(NC1CCCC1)C1C2C=CC3(CN(Cc4cccs4)C(=O)C13)O2 (configuration not stated)	PG9 Ab binder 29 | PG9 bind confirm inactive | PGV04 counter inactive
COc1ccc(NC(=O)c2ccc(Cl)nc2)cc1S(=O)(=O)N1CCOCC1	none (no result: HSF1 inh, AI-2 QS modul, HSP90 refold inh)
CC1(C(=O)NC2CCN(Cc3ccccc3)CC2)CCN1Cc1cc2ccccc2o1 (configuration not stated)	none (no result: HSF1 inh, AI-2 QS modul, HSP90 refold inh)
CCCc1nc2c(C)cc(Br)cn2c1Cc1cccc(Cl)c1	none (no result: GAA850 FXN act, HSF1 inh, AI-2 QS modul, HSP90 refold inh)
Cc1cc(NCCCOC(C)C)n2c(nc3ccccc32)c1C#N	PG9 Ab binder 11 | PG9 bind confirm 22 | PGV04 counter 33
O=C1COc2ccccc2C(c2nnnn2-c2ccc3ccccc3c2)N1C1CC1 (configuration not stated)	none (no result: GAA850 FXN act, HSF1 inh, PG9 Ab binder, AI-2 QS modul, HSP90 refold inh)
O=C1C(=O)N(CCN2CCOCC2)C(c2cccc(Cl)c2)/C1=C(\O)c1ccc2c(c1)OCCO2 (configuration not stated)	PG9 Ab binder 31.5 | PG9 bind confirm 36.1 | PGV04 counter 42.3
CCOc1ccc(NC(=O)C2CCCN(S(=O)(=O)c3ccc4[nH]c(=O)ccc4c3)C2)cc1 (configuration not stated)	PG9 Ab binder 11 | PG9 bind confirm 38 | PGV04 counter 63
CCN(c1ccc(C(=O)CN2C(=O)NC3(CCOc4ccccc43)C2=O)cc1)S(C)(=O)=O (configuration not stated)	PG9 Ab binder 9.8 (no result: HSF1 inh, AI-2 QS modul, HSP90 refold inh) | PG9 bind confirm 33.6 | PGV04 counter 32.4 | PG9 binder DR inactive | PGV04 binding DR inactive | PG126 binding DR inactive

Screening results: PubChem, several laboratories
